NPSR antag: blocks cAMP signaling of the human neuropeptide S receptor | Q6W5P4 | CHO-NPSR cells, cAMP TR-FRET, antagonist mode | Potency, µM (doses to about 38.3 µM), for inactives: at the highest dose activity change, negative = inhibition, most hits filed as inhibitors | actives 1% (n = 220,000); note: nearly all actives have a fitted effect of over 50% in size
B2AR arrestin: recruits beta-arrestin to the human beta2-adrenergic receptor | beta-arrestin recruitment to beta2AR, cell-based reporter | P07550 | Potency, µM (series often up to 46.1 µM), without a hit: top-dose activation, usual class: activators | actives 0.02% (n = 330,000) | AID 492947;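 note: 0% = DMSO controls and full agonism = EC100 isoproterenol or metaproterenol; nearly all actives have a fitted effect of over 65% in size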
Target sequence (P07550 whole entry, looked up): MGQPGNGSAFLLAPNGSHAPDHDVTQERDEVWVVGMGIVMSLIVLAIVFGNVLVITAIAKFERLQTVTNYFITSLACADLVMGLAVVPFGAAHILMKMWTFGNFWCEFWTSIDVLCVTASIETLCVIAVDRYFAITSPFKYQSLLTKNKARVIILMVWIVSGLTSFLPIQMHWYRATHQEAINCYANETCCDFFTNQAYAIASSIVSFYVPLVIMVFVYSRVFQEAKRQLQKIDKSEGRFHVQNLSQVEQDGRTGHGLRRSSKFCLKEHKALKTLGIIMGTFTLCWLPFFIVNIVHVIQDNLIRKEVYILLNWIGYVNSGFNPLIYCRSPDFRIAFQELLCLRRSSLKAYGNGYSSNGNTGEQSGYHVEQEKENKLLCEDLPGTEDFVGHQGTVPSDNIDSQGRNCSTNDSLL
VP16 counter: inhibits Gal4-VP16 luciferase reporter, ROR gamma counter-screen | Drosophila S2 Gal4-VP16 UAS-luciferase, luminescence, 20 h | Potency, µM (doses to about 53.6 µM), for the others: at the top dose activity, negative = inhibition, actives largely listed as inhibitors | actives 3.5% (n = 310,000) | AID 2546;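 note: Gal4-VP16 expression switched on by copper sulfate through the metallothionein promoter; nearly all actives have a fitted effect of over 50% in size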
RORg inh: blocks mouse ROR gamma transcriptional activity; P51450; Drosophila S2 Gal4-RORgamma UAS-luciferase reporter, 20 h; Potency, µM (top dose mostly 53.6 µM), without a hit: top-dose activity change, negative = inhibition, most hits filed as inhibitors; actives 5.4% (n = 310,000); note: nearly all actives have a fitted effect of over 60% in size
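Schneider cells (Drosophila), stable Gal4 DBD–ROR gamma + UAS-luc; 1 hr cmpd preincubation; Cu2+ induction 700 uM final; 20 hr ambient; luminescence.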
Starred values were filed as active, the others as inactive; ? = inconclusive; · = not tested or not shown; [ ] = dose if it differs, or a comment. Hits are enriched below; roughly 5.7% of the tested compounds scored in any of these assays. Calls come from the whole dose curve; as a rule, active = well fitted curve in the direction sought with a large enough effect; inconclusive = small, poorly fitted or top-dose-only effect, or another doubt; inactive = no such curve, though single readings can be large; an effect the other way counts as inactive or inconclusive. Unless noted, % is set by controls: 0 for no effect and ±100 for the full control effect; potency is the fitted concentration of half-maximal effect.

SMILES | NPSR antag | B2AR arrestin | VP16 counter | RORg inh
CC1C(=O)N(S(=O)(=O)c2ccc([N+](=O)[O-])cc2)[C@H]1c1ccc2ccccc2c1 (stereo partly drawn) | · | · | -9% | 1%
Nc1nc2c(nc(Br)n2C2O[C@H]3COP(=O)(O)O[C@@H]3C2O)c(=O)[nH]1 (stereo partly drawn) | -10%[46.1 µM] | · | · | ·
Cn1c(/C=C/c2ccc([N+](=O)[O-])o2)nc2ccccc2c1=O | 10µM* | ? | 6.3µM* | 6.3µM*
COc1ccc(N2C(=O)CC(N3CCC(O)(c4cccc(C(F)(F)F)c4)CC3)C2=O)cc1 (stereo not drawn) | 3%[46.1 µM] | 0% | ? | 2.5µM*
Cc1cc(=O)[nH]c(N/N=C/c2sccc2C)n1 | -8% | 0% | -22% | -43%
Cc1cc(C)n(C(C)CNC(=O)c2ccc3c(c2)OCO3)n1 (stereo not drawn) | · | -1% | 5% | -5%
COc1ccc(CNc2cc(-c3ccoc3)ncn2)c(OC)c1 | · | · | -9% | 30%
CCCCCOc1ccc(Br)cc1CSC(=N)N | ? | -1% | 7.1µM* | -75%
CCC(CC)NC(=O)c1oc2ccccc2c1COc1ccccc1 | ? | -1% | 28µM* | ?
Cc1cc(C(=O)N/N=C/c2ccc([N+](=O)[O-])s2)c2ccccc2n1 | · | 0% | 3.5µM* | 5.6µM*
COc1cccc(-c2ccc(NC(=O)C3CCCN(Cc4cnc(C)n4C)C3)cc2)c1 (stereo not drawn) | · | -1% | -5% | -30%
Cc1[nH]n(-c2ccc(Br)cc2)c(=O)c1/C=N/NC(=O)c1ccccc1 | · | 0% | 0.13µM* | 0.28µM*
Cc1ccc(N2CC(C(=O)Nc3ccc(C)c(S(=O)(=O)N(C)C)c3)CC2=O)cc1 (stereo not drawn) | -6% | 0% | -14% | 33%
O=C(/C=C/c1ccccc1)c1ccc(O)cc1 | · | · | ? | 11µM*
CS(=O)(=O)CCCCN=C=S | · | · | -16% | 13µM*
COc1ccc(SCC(CC(C)C)N2CCN(CCc3ccccc3)CCC2=O)cc1 (stereo not drawn) | · | · | ? | 13%
Clc1nssc1=Nc1ccccc1 | -14% | 1% | ? | ?
c1csc(CNc2ncncc2-c2ccoc2)c1 | · | · | -3% | 17%
O=C(NC(=S)N1CCCCCC1)c1ccc(Cl)cc1Cl | 25% | 0% | 1µM* | 0.35µM*
O=C(N/N=C/c1cccc([N+](=O)[O-])c1)c1cc(-c2ccccc2)nc2ccccc12 | -8% | -1% | -30% | -38%
CSc1ccc2c(c1)N(CCC1CCCCN1C)c1ccccc1S2 (stereo not drawn) | 13µM* | -2% | ? | ?
Cc1cccc(/C(N)=N/OC(=O)c2ccc(Cl)cc2Cl)c1 | -1% | 0% | 20µM* | 2µM*
Cc1ccc(C(NC(=O)C(C)C)c2cc([N+](=O)[O-])c3cccnc3c2O)cc1 (stereo not drawn) | 0% | -1% | ? | 2.2µM*
Cc1ccc(-c2n[nH]c(=S)n2/N=C/c2c(C)nn(-c3ccccc3)c2C)cc1 | -28% | -1% | ? | 6.3µM*
C#C[C@]1(O)CC[C@@H]2[C@H]3CCC4=Cc5oncc5C[C@]4(C)[C@@H]3CC[C@@]21C | · | · | 6%[17 µM] | -35%[16.9 µM]
SMILES | NPSR antag | B2AR arrestin | VP16 counter | RORg inh
CC(C)=CC(=O)Nc1ccc2c(c1)OCO2 | 4%[46.1 µM] | · | ? | 11µM*
Cc1ccc(N2CCC(N3CCN(C4CCCCC4)C(CCO)C3)CC2)cc1 (stereo not drawn) | -6% | 0% | -5% | 13%
O=C(CCN1C(=O)c2ccccc2C1=O)NC(=S)Nc1ccccc1Cl | -29% | 0% | ? | ?
Cc1ccsc1/C=N/NC(=O)c1cc(-c2ccncc2)nc2ccccc12 | 15% | -1% | 8.9µM* | 1.8µM*
CCOC(=O)C(NC(=O)c1ccccc1)(OCc1ccc(F)cc1)C(F)(F)F (stereo not drawn) | -12% | 0% | -3% | 1%
COc1ccc(CNc2ncnc3sccc23)cc1 | · | 0% | ? | ?
O=C(O)C1CC[C@@](C(=O)O)(c2ccccc2)c2ccccc21 (stereo partly drawn) | · | · | 6% | -8%
CCOC(=O)c1c(CSC(=N)N)n(-c2ccc(C)cc2)c2cc(Br)c(OC(C)=O)cc12 | 10µM* | 0% | ? | ?
S=C(NCc1ccco1)Nc1ccc(Cl)cc1 | -6% | -2% | ? | 11µM*
COCCCNC(=S)NNC(=O)c1csc2ccccc12 | 21% | 0% | ? | -34%
COc1ccc(CNC(=O)CS(=O)Cc2nc(-c3ccc(C)cc3)oc2C)cc1 (stereo not drawn) | -8%[46.1 µM] | 0% | 1% | 13µM*
O=C(COC(=O)/C=C/c1cccc(Cl)c1Cl)Nc1ccc2[nH]c(=O)[nH]c2c1 | · | 0% | · | ·
Cc1ccc(C)c(NC(=S)c2ccc3ccccc3n2)c1 | -25% | 0% | 5.6µM* | 2µM*
CC1COC(=O)O1 (stereo not drawn) | · | · | -6% | 0%
O=C(NCc1ccccn1)C1CN(S(=O)(=O)c2ccccc2)CCN1S(=O)(=O)c1ccccc1 (stereo not drawn) | -26% | 0% | -7% | 11µM*
CCC1=NN(C(=O)c2ccc(Br)cc2)C(O)(c2ccccc2)C1 (stereo not drawn) | -3% | 0% | 7.1µM* | 13µM*
O=C(COc1ccc2ccccc2c1)Nc1ccncc1 | -18% | 0% | 13µM* | ?
CCNC(=S)N/N=C/c1cccc(OCc2c(F)cccc2Cl)c1 | ? | 3% | 0.71µM* | 0.71µM*
COc1cc(/C=C2/SC(=S)N(CC(=O)Nc3nc4ccccc4s3)C2=O)cc(OC)c1OC | -23%[46.1 µM] | -1% | -2% | 10µM*
COc1ccc(N2C(=O)c3ccccc3C2=O)cc1 | 7% | 0% | 5% | 14%
O=C(Nc1nc2cc3c(cc2s1)OCO3)c1ccco1 | -10% | 0% | ? | ?
CCC1CCCCN1C(=S)NC(=O)c1cc(S(=O)(=O)N2CCOCC2)ccc1C (stereo not drawn) | -1% | 6% | 4µM* | 2.2µM*
CCOC(=O)c1cnc2c(OC)cccc2c1Nc1ccc2c(c1)OCCO2 | -39% | 0% | 18µM* | 16µM*
CCOC(=O)N1CCC(n2c(=S)[nH]c3ccccc3c2=O)CC1 | -8%[46.1 µM] | 0% | 7.1µM* | 8.9µM*
COc1ccc(-n2c(SCC(=O)N3CCOCC3)nc(O)cc2=O)cc1 | · | 0% | 0% | 11µM*
CCC(=NCCc1c(C)[nH]c2ccc(OC(F)(F)F)cc12)C1=C(O)CC(c2ccccc2)CC1=O (stereo not drawn) | 10µM* | 0% | -5% | 10%
CCCCC1(CO)C(=O)N(c2ccccc2)N(c2ccccc2)C1=O | -5% | -1% | 1% | -13%
CCOc1ccc(CCNC(=O)COC(=O)c2ccc3c(c2)OCCO3)cc1OCC | · | 0% | · | ·
N#CC1=C(N)SC(N)=C(C#N)C1c1cccc(Oc2ccccc2)c1 | -9%[46.1 µM] | 0% | ? | ?
Cc1cc(C(=O)NC(=S)Nc2ccccc2N2CCCC2)ccc1[N+](=O)[O-] | -24% | -1% | 3.2µM* | 2.5µM*

Screening results from PubChem BioAssay.
